Calls of active or inactive are those of the source. The calls were made as follows: active = hit-call score of the fitted dose curve at least 0.9, where 1 is the maximum; inactive = score below 0.9.

Read-out in test [1]: Thrombomodulin, THBD (gene 7056)
The experiment in a line: BSK_CASM3C_Thrombomodulin: BioMAP Diversity Plus: CASM3C Assay for Thrombomodulin Biomarker Activity (AID 2283051).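 Also: thrombomodulin protein level measured by ELISA 24 h after dosing.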 Particulars: primary human coronary artery smooth muscle cells; actives raise or lower the signal.

Read-out in test [2]: Tissue Factor, F3 (gene 2152)
The experiment in a line: BSK_CASM3C_TissueFactor: BioMAP Diversity Plus: CASM3C Assay for Tissue Factor Biomarker Activity (AID 2283052).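 Also: cell surface tissue factor protein level read by ELISA.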 Particulars: primary human coronary artery smooth muscle cells; actives raise or lower the signal.

Read-out in test [3]: Interferon-gamma inducible Protein 10 (IP10), CXCL10 (gene 3627)
The experiment in a line: BSK_hDFCGF_IP10: BioMAP Diversity Plus: hDFCGF Assay for Interferon-gamma inducible Protein 10 (IP10) Biomarker Activity (AID 2283053). Particulars: primary human foreskin fibroblasts; actives raise or lower the signal. The gist of the method:
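Primary human foreskin fibroblasts exposed to chemicals for 24 h. IP-10 measured by ELISA; changes fitted bidirectionally against DMSO baseline.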

Read-out in test [4]: Urokinase-type plasminogen activator receptor (uPAR), PLAUR (gene 5329)
The experiment in a line: BSK_CASM3C_uPAR: BioMAP Diversity Plus: CASM3C Assay for Urokinase-type plasminogen activator receptor (uPAR) Biomarker Activity (AID 2283054).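 Also: cell-surface uPAR protein level quantified by ELISA.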 The conditions noted are these: primary human coronary artery smooth muscle cells; actives raise or lower the signal.

Read-out in test [5]: Vascular cell adhesion molecule 1 (VCAM1), VCAM1 (gene 7412)
The experiment in a line: BSK_CASM3C_VCAM1: BioMAP Diversity Plus: CASM3C Assay for Vascular cell adhesion molecule 1 (VCAM1) Biomarker Activity (AID 2283055).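 Also: VCAM-1 protein level quantified by ELISA on the cells.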 Particulars: primary human coronary artery smooth muscle cells; actives raise or lower the signal.

Read-out in test [6]: Collagen III, COL3A1 (gene 1281)
The experiment in a line: BSK_hDFCGF_CollagenIII: BioMAP Diversity Plus: hDFCGF Assay for Collagen III Biomarker Activity (AID 2283056). Particulars: primary human foreskin fibroblasts; actives raise or lower the signal. The gist of the method: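 hDFCGF primary human dermal fibroblasts; 24 h chemical exposure; collagen III by ELISA; bidirectional curve fit vs DMSO baseline (gain or loss of signal).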

Read-out in test [7]: Epidermal growth factor receptor (EGFR), EGFR (gene 1956)
The experiment in a line: BSK_hDFCGF_EGFR: BioMAP Diversity Plus: hDFCGF Assay for Epidermal growth factor receptor (EGFR) Biomarker Activity (AID 2283057). The conditions noted are these: primary human foreskin fibroblasts; actives raise or lower the signal. The gist of the method: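 Primary human foreskin fibroblasts (hDFCGF system), sampled 24 h after dosing; EGFR quantified by ELISA. Bidirectional fit relative to DMSO baseline; SRB total-protein staining in parallel cultures for cytotoxicity.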

Test [8] can be described thus: BSK_hDFCGF_Proliferation: Cell Proliferation Assessment in the BioMAP Diversity Plus: hDFCGF Assay (AID 2283059).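 Also: curves fitted for both rise and fall of signal versus DMSO baseline.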 Particulars: primary human foreskin fibroblasts. The procedure, abridged: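 This proliferation readout used SRB total-protein staining of human foreskin fibroblasts […], normalized to DMSO with bidirectional curve fitting.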
Read-out in test [9]: Macrophage colony-stimulating factor (MCSF), CSF1 (gene 1435)
The experiment in a line: BSK_hDFCGF_MCSF: BioMAP Diversity Plus: hDFCGF Assay for Macrophage colony-stimulating factor (MCSF) Biomarker Activity (AID 2283060). Particulars: primary human foreskin fibroblasts; actives raise or lower the signal. The procedure, abridged:
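ELISA read-out of M-CSF in human dermal foreskin fibroblast cultures, 24 h after chemical dosing; gain or loss of signal fitted bidirectionally relative to DMSO baseline.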

A short description of test [10]: BSK_hDFCGF_SRB: Viability Assessment in the BioMAP Diversity Plus: hDFCGF Assay (AID 2283061).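 Also: cells exposed to compound for 24 h before the read.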 Particulars: primary human foreskin fibroblasts. The gist of the method: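 Primary human foreskin fibroblasts; 24 h post-dose; fixed 10% TCA, stained 0.1% SRB, A560 read; total protein as overt cytotoxicity measure; curves fit bidirectionally vs DMSO control.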
Read-out in test [11]: Monokine induced gamma interferon (MIG), CXCL9 (gene 4283)
The experiment in a line: BSK_hDFCGF_MIG: BioMAP Diversity Plus: hDFCGF Assay for Monokine induced gamma interferon (MIG) Biomarker Activity (AID 2283063). The conditions noted are these: primary human foreskin fibroblasts; actives raise or lower the signal. The procedure, abridged:
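Fibroblasts (human foreskin, primary) dosed, 24 h, MIG by ELISA; fit bidirectional vs DMSO.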

Read-out in test [12]: Matrix Metallopeptidase 1 (MMP1), MMP1 (gene 4312)
The experiment in a line: BSK_hDFCGF_MMP1: BioMAP Diversity Plus: hDFCGF Assay for Matrix Metallopeptidase 1 (MMP1) Biomarker Activity (AID 2283064). The conditions noted are these: primary human foreskin fibroblasts; actives raise or lower the signal. The procedure, abridged:
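Primary human foreskin fibroblasts in the hDFCGF system were dosed with test chemical, and MMP1 was measured by ELISA 24 h later. Values come from bidirectional curve fitting against the DMSO baseline.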

Read-out in test [13]: Vascular cell adhesion molecule 1 (VCAM1), VCAM1 (gene 7412)
The experiment in a line: BSK_hDFCGF_VCAM1: BioMAP Diversity Plus: hDFCGF Assay for Vascular cell adhesion molecule 1 (VCAM1) Biomarker Activity (AID 2283065).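 As to AC50: VCAM-1 protein level quantified by ELISA after 24 h chemical exposure.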 The conditions noted are these: primary human foreskin fibroblasts; actives raise or lower the signal. The gist of the method: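 ELISA read-out of VCAM-1 on human skin fibroblasts, 24 h post-dose; gain or loss of signal fitted bidirectionally against DMSO baseline.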

Read-out in test [14]: Plasminogen activator inhibitor-1 (PAI1), SERPINE1 (gene 5054)
The experiment in a line: BSK_hDFCGF_PAI1: BioMAP Diversity Plus: hDFCGF Assay for Plasminogen activator inhibitor-1 (PAI1) Biomarker Activity (AID 2283066). Particulars: primary human foreskin fibroblasts; actives raise or lower the signal. The procedure, abridged: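 Human foreskin fibroblast primary cells, 24 h chemical exposure; PAI-1 measured by ELISA. Bidirectional fitting relative to DMSO; parallel cultures stained with SRB for total protein to flag overt cytotoxicity.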

Read-out in test [15]: Intercellular Adhesion Molecule 1 (ICAM1), ICAM1 (gene 3383)
The experiment in a line: BSK_KF3CT_ICAM1: BioMAP Diversity Plus: KF3CT Assay for Intercellular Adhesion Molecule 1 (ICAM1) Biomarker Activity (AID 2283067). The conditions noted are these: primary human keratinocytes with fibroblasts; actives raise or lower the signal. The gist of the method:
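ELISA readout of ICAM-1; KF3CT human skin co-culture (keratinocytes + foreskin fibroblasts), 24 h post-dose; gain/loss fit vs DMSO baseline.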

Read-out in test [16]: Interferon-gamma inducible Protein 10 (IP10), CXCL10 (gene 3627)
The experiment in a line: BSK_KF3CT_IP10: BioMAP Diversity Plus: KF3CT Assay for Interferon-gamma inducible Protein 10 (IP10) Biomarker Activity (AID 2283068). The conditions noted are these: primary human keratinocytes with fibroblasts; actives raise or lower the signal. The procedure, abridged: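 Signal is secreted/surface IP-10 by ELISA in a human primary skin co-culture of keratinocytes and foreskin fibroblasts, taken 24 h post-dosing; DMSO served as negative control.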

The nature of test [17]: BSK_KF3CT_SRB: Viability Assessment in the BioMAP Diversity Plus: KF3CT Assay (AID 2283069).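 Also: total protein by sulforhodamine B staining as a cytotoxicity measure; read 24 h after compound addition.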 Particulars: primary human keratinocytes with fibroblasts. The procedure, abridged:
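Human primary keratinocyte plus foreskin fibroblast co-culture exposed to chemicals for 24 h. Total protein measured by 0.1% sulforhodamine B staining after 10% TCA fixation, read at 560 nm; bidirectional fitting versus DMSO baseline.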

Read-out in test [18]: Interleukin-1 alpha (IL1a), IL1A (gene 3552)
The experiment in a line: BSK_KF3CT_IL1a: BioMAP Diversity Plus: KF3CT Assay for Interleukin-1 alpha (IL1a) Biomarker Activity (AID 2283070). Particulars: primary human keratinocytes with fibroblasts; actives raise or lower the signal. The procedure, abridged:
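Human keratinocyte plus foreskin fibroblast primary co-culture, sampled 24 h after chemical dosing. IL-1a measured by ELISA; responses fitted bidirectionally against DMSO baseline (negative control), so gain or loss of signal both count.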

Read-out in test [19]: Interleukin-8 (IL8), CXCL8 (gene 3576)
The experiment in a line: BSK_hDFCGF_IL8: BioMAP Diversity Plus: hDFCGF Assay for Interleukin-8 (IL8) Biomarker Activity (AID 2283058). The conditions noted are these: primary human foreskin fibroblasts; actives raise or lower the signal. The procedure, abridged: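 ELISA read-out of IL-8 from primary human foreskin fibroblast cultures taken 24 h after dosing; values are bidirectional fits relative to DMSO vehicle.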

Read-out in test [20]: TIMP metallopeptidase inhibitor 1 (TIMP1), TIMP1 (gene 7076)
The experiment in a line: BSK_hDFCGF_TIMP1: BioMAP Diversity Plus: hDFCGF Assay for TIMP metallopeptidase inhibitor 1 (TIMP1) Biomarker Activity (AID 2283062). Particulars: primary human foreskin fibroblasts; actives raise or lower the signal. The gist of the method:
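ELISA readout of TIMP-1 from human dermal foreskin fibroblast cultures 24 h post-dosing. Curves were fitted in both directions against DMSO baseline, with SRB total-protein staining in parallel cultures as a cytotoxicity check.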

As a reminder, the AC50 is the concentration at which the activity in the assay is half-maximal. As for `Nc1c(Cl)cc([N+](=O)[O-])cc1Cl`, the outcome in [1], in test [2], in test [4], in test [5], in test [6] and in [7] was inactive. Besides, the outcome in [9], in [10], in [11], in [13], in [14] and in [15] was inactive. The outcome in test [16], in test [17] and in test [18] was inactive. The AC50 in test [3] was 3.97 µM (active); in [8], 27.6 µM (active); in test [12], 4.71 µM (active).
As for `CCOP(=S)(OCC)SCCSCC`, the outcome in test [1], in [2], in [4], in test [5], in [6] and in test [7] was inactive. The outcome in test [19], in [8], in test [9], in [10], in test [20] and in [11] was inactive. For the same compound, the result in [14], in test [15], in test [17] and in test [18] was inactive. Further, the results for the AC50 in [13] and in test [16] were 36.9 µM (active) and 37 µM (active), respectively.
Regarding `O=C(O)c1cc(Oc2ccc(C(F)(F)F)cc2Cl)ccc1[N+](=O)[O-]`, the outcome in [1], in [2], in test [3], in [4], in test [5] and in test [6] was inactive. Besides, the result in test [7], in test [8], in test [9], in [10], in test [11] and in [13] was inactive. Moreover, the outcome in test [14], in [15], in test [16], in [17] and in [18] was inactive.
With `CNC(=O)ON=C(SC)C(=O)N(C)C`, the result in [1], in test [2], in test [3], in test [4], in [5] and in test [6] was inactive. For the same compound, the outcome in test [7], in test [8], in [9], in test [10], in test [11] and in test [12] was inactive. The result in [13], in test [14], in test [15], in [16], in [17] and in [18] was inactive.
Consider `CCC(=O)Nc1ccc(Cl)c(Cl)c1`, for which the result in test [1], in test [2], in [3], in [4], in [5] and in test [6] was inactive. Moreover, the result in [7], in test [8], in test [9], in [10], in [20] and in test [11] was inactive. Moreover, the result in test [13], in [14], in test [15], in test [16], in test [17] and in test [18] was inactive.
As to `CCCCN(CC)c1c([N+](=O)[O-])cc(C(F)(F)F)cc1[N+](=O)[O-]`, the outcome in test [1], in test [2], in test [4], in test [5], in [6] and in [7] was inactive. For the same compound, the outcome in test [11], in test [13], in test [15], in test [17] and in test [18] was inactive. Moreover, the AC50 in [3] was 25.5 µM (active); in test [8], 27.9 µM (active); in test [9], 29.8 µM (active); in test [10] it was 30.1 µM (active); in test [12] it was 4.66 µM (active); in [14], 31.1 µM (active). In test [16], the AC50 was 27.9 µM (active).
